# Experimental data as given in PubChem BioAssay (NCI).
# The panel holds about 83,000 compounds, 20% with a hit somewhere; the sample as a whole holds those more often.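 The endpoint reported here, percent growth, reads 100 for growth as untreated, 0 for no net growth and -100 for all cells dead.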 Active and inactive are the calls of the source. Rule for the calls: active = growth percent below 10; inactive = the rest.
# Test system: SF-268 CNS
# Assay: NCI-60 one-dose screen, 48 h (100 = growth as untreated, 0 = no growth, -100 = all killed)
# Details: 10 µM unless noted
row,Structure (SMILES),growth
1,CC(C)(C)n1cc(-c2ccnc(NCCCNS(=O)(=O)c3cccc(F)c3)c2)c(-c2cccc(O)c2)n1,54% (inactive)
2,Cc1ccc(N2CCN(C(C)C(N)=O)CC2)cc1 (centres undefined),100% (inactive)
3,NC(N)=N/N=C/c1ccc(-c2ccc(-c3cc(Cl)cc(Cl)c3)s2)cc1,73.5% (inactive)
4,Cc1ccc2nc(-c3cc4c([nH]c5ccccc54)c(-c4ccc(F)c(F)c4)n3)[nH]c2c1,95.4% (inactive)
5,CNc1ccc(Br)c2c1C(=O)c1ccccc1C2=O,115% (inactive)
6,O=C(O)c1cn(C2CC2)c2cc(N3CCN(C(=O)/C=C/c4ccc(Cl)cc4)CC3)c(F)cc2c1=O,62.4% (inactive)
7,CCC1=CCC[C@@]2(C)CCC[C@@]3(C)CCCC(C)(C)[C@]1([O-])[O+]32,107% (inactive)
8,O=c1[nH]c(-c2ccccc2)nc(CN2CCCCC2)c1O,105% (inactive)
9,Cc1ccc(Nc2nnc(-c3ccc(Cl)cc3)o2)c(C)c1,90.3% (inactive)
10,O=C(N/N=C/C=C\c1ccccc1)C(=O)N/N=C/C=C/c1ccccc1,105% (inactive)
11,COc1cc(-c2nc(N=Nc3c(O)[nH]c4ccc(Br)cc34)[nH]c(=O)c2C#N)cc(OC)c1OC,101% (inactive)
12,O=C(NNC(=O)N1c2ccccc2C=Cc2ccccc21)c1ccc2ccccc2c1,91.4% (inactive)
13,COc1cccc(-c2nc3sccn3c2-c2ccnc(NCCCNS(=O)(=O)c3ccc(C(F)(F)F)cc3)c2)c1,45.9% (inactive)
14,c1cc(C2=N[C@@H]3c4ccccc4C[C@@H]3O2)nc(C2=N[C@@H]3c4ccccc4C[C@@H]3O2)c1,97.1% (inactive)
